In PubChem BioAssay (EPA / NIEHS):
Values joined by “and” are separate entries in the source; they are usually repeats but may differ in a detail not shown here. Identical values can stand only once. Results filed as inconclusive are left out. A structure can be active in one record and inactive in another. Active and inactive are the calls of the source. Rule for the calls, unless noted: active = hit-call score of the fitted dose curve at least 0.9, where 1 is the maximum; inactive = score below 0.9.

Tests used:
[1] = target: Myc proto-oncogene protein (Homo sapiens) (UniProt P01106); assay: ATG_Myc_CIS: Attagene CIS-FACTORIAL HepG2 Assay for human Myelocytomatosis (Myc) Proto-Oncogene Transcription Factor (AID 2282990); settings: HepG2, Attagene cis-reporter transcription factor activity; actives raise or lower the signal
Summary of the method: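 Multiplexed cis-reporter transcription in HepG2 cells after 24 h chemical treatment. Reporter mRNA measured by RT-PCR and capillary electrophoresis fluorescence; activity fitted bidirectionally against DMSO control.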

[2] = ATG_NRF2_ARE_CIS: Attagene CIS-FACTORIAL HepG2 Assay for human Nuclear Factor Erythroid 2 Related Factor 2 (NFR2) response to Antioxidant Response Elements (ARE) (AID 2282992); settings: HepG2 Attagene ARE/NRF2 reporter, transcription factor activity; actives raise or lower the signal
Summary of the method: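 Endogenous transcription factor activity read out as reporter transcript levels (RT-PCR plus capillary electrophoresis, fluorescence) in transiently transfected HepG2 cells. Measured at 24 h after dosing; gain or loss of signal fitted versus DMSO.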

[3] = ATG_Oct_MLP_CIS: Attagene CIS-FACTORIAL HepG2 Assay for human Octamer-Binding Transcription Factor (Oct) (AID 2282993); settings: HepG2 Attagene cis-factorial Oct reporter, mRNA; actives raise or lower the signal
Summary of the method: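 Readout is reporter transcript level from RT-PCR with fluorescent primer extension and capillary electrophoresis, fitted in both directions against DMSO. Transfected HepG2 reporter units report endogenous factor activity after 24 h dosing.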

[4] = BSK_3C_uPAR: BioMAP Diversity Plus: 3C Assay for Urokinase-type plasminogen activator receptor (uPAR) Biomarker Activity (AID 2282998); settings: BioMAP 3C HUVEC, uPAR biomarker ELISA; actives raise or lower the signal
Summary of the method: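 Cell-surface uPAR on HUVEC (3C system) read by ELISA at 24 h post-treatment, with DMSO as baseline and fitting in both directions. Parallel cultures stained with SRB to flag overt cytotoxicity.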

[5] = BSK_3C_VCAM1: BioMAP Diversity Plus: 3C Assay for Vascular cell adhesion molecule 1 (VCAM1) Biomarker Activity (AID 2282999); settings: BioMAP 3C HUVEC, VCAM1 ELISA, cytokine-stimulated; actives raise or lower the signal
Summary of the method: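 Vascular primary endothelium (human umbilical vein) was exposed to chemicals and assayed 24 h later. VCAM-1 levels came from ELISA, with DMSO serving as baseline for bidirectional fitting.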

[6] = BSK_4H_Eotaxin3: BioMAP Diversity Plus: 4H Assay for Eotaxin 3 Biomarker Activity (AID 2283000); settings: primary human endothelial cells (HUVEC); actives raise or lower the signal
Summary of the method: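 Eotaxin-3 (CCL26) levels were measured by ELISA in HUVEC primary cultures 24 h post-dosing. Gain or loss of signal was fitted in both directions, with DMSO serving as baseline and negative control.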

[7] = read-out: Intercellular Adhesion Molecule 1 (ICAM1), ICAM1 (gene 3383); assay: BSK_3C_ICAM1: BioMAP Diversity Plus: 3C Assay for Intercellular Adhesion Molecule 1 (ICAM1) Biomarker Activity (AID 2283003); settings: primary human endothelial cells (HUVEC); actives raise or lower the signal
Summary of the method: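 ELISA read-out of ICAM-1; HUVEC (primary human), 3C system, 24 h post-dosing; bidirectional fit vs DMSO baseline.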

[8] = target: human Retinoic Acid Receptor beta (RARb), RARB (gene 5915) (UniProt P10826); assay: ATG_RARb_TRANS: Attagene TRANS-FACTORIAL HepG2 Assay for human Retinoic Acid Receptor beta (AID 2283004; active = hit-call score of the fitted dose curve at least 0.9, where 1 is the maximum)
Summary of the method: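 HepG2 cells were transiently transfected with GAL4-UAS reporter units that report activity of exogenous chimeric NR-Gal4 proteins, then exposed to compound for 24 h. Reporter mRNA was quantified by RT-PCR with capillary electrophoresis fluorescence, as gain of signal over DMSO.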

[9] = target: Retinoic acid receptor alpha (Homo sapiens) (UniProt P10276); assay: ATG_RARa_TRANS: Attagene TRANS-FACTORIAL HepG2 Assay for human Retinoic Acid Receptor alpha (RARa) (AID 2283005; active = hit-call score of the fitted dose curve at least 0.9, where 1 is the maximum)
Summary of the method: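 HepG2 cells transiently transfected with multiple reporter units expressing chimeric RARα-GAL4 fusion, with GAL4-UAS-driven reporters. After 24 h compound exposure, reporter mRNA induction quantified by RT-PCR and capillary electrophoresis with fluorescent labeling; gain-of-signal fitted relative to DMSO control.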

[10] = BSK_3C_Proliferation: Cell Proliferation Assessment in the BioMAP Diversity Plus: 3C Assay (AID 2283006); settings: primary human endothelial cells (HUVEC);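 for AC50: potency may reflect either rise or fall in cell number versus DMSO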
Summary of the method: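 HUVEC, sub-confluent; 48 h chemical exposure; 10% TCA fix, 0.1% SRB stain, A560 total protein. Gain or loss of signal fitted both directions vs DMSO control.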

[11] = target: Peroxisome proliferator-activated receptor gamma (Homo sapiens) (UniProt P37231); assay: ATG_PPARg_TRANS: Attagene TRANS-FACTORIAL HepG2 Assay for human Peroxisome Proliferator-activated Receptor-gamma (PPARg) (AID 2283007; active = hit-call score of the fitted dose curve at least 0.9, where 1 is the maximum)
Summary of the method: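 A TRANS-format multiplexed reporter assay measures activity of an exogenous chimeric NR-Gal4 protein in HepG2 cells. After 24 h of chemical exposure, reporter transcripts are amplified, fluorescently labelled and sized by capillary electrophoresis, with gain of signal scored against DMSO.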

[12] = target: human Retinoic Acid Receptor gamma (RARg), RARG (gene 5916) (UniProt P13631); assay: ATG_RARg_TRANS: Attagene TRANS-FACTORIAL HepG2 Assay for human Retinoic Acid Receptor gamma (RARg) (AID 2283009; active = hit-call score of the fitted dose curve at least 0.9, where 1 is the maximum)
Summary of the method: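 Readout: reporter transcript levels via RT-PCR, 6-FAM primer-extension labelling, HpaI digestion and capillary electrophoresis. Cells: HepG2 carrying transfected RARg-GAL4 chimera plus UAS reporter set. Dosing 24 h; DMSO negative control.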

[13] = target: human RAR-related Orphan Receptor beta (RORb), RORB (gene 6096) (UniProt Q92753); assay: ATG_RORb_TRANS: Attagene TRANS-FACTORIAL HepG2 Assay for human RAR-related Orphan Receptor beta (RORb) (AID 2283010; active = hit-call score of the fitted dose curve at least 0.9, where 1 is the maximum)
Summary of the method: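 HepG2, transient MRTU transfection (GAL4-UAS reporters, exogenous NR-Gal4 chimeras); 24 h compound exposure; total RNA → RT-PCR → 6-FAM primer extension → HpaI digest → CE fluorescence. Positive direction vs DMSO baseline.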

[14] = target: human RAR-related Orphan Receptor gamma (RORg), RORC (gene 6097) (UniProt P51449); assay: ATG_RORg_TRANS: Attagene TRANS-FACTORIAL HepG2 Assay for human RAR-related Orphan Receptor gamma (RORg) (AID 2283011; active = hit-call score of the fitted dose curve at least 0.9, where 1 is the maximum)
Summary of the method: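 HepG2 cells transiently transfected with GAL4-UAS reporter units and chimeric RORg-Gal4 construct; after 24 h chemical exposure, reporter mRNA measured by RT-PCR with fluorescent capillary electrophoresis, gain of signal fitted against DMSO.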

[15] = target: human Peroxisome Proliferator-activated Receptor alpha (PPARa), PPARA (gene 5465) (UniProt Q07869); assay: ATG_PPARa_TRANS: Attagene TRANS-FACTORIAL HepG2 Assay for human Peroxisome Proliferator-activated Receptor alpha (PPARa) (AID 2283001; active = hit-call score of the fitted dose curve at least 0.9, where 1 is the maximum;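 for AC50: potency for gain of reporter signal over DMSO so agonist or activator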)
Summary of the method: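 Exposure: 24 h, transiently transfected HepG2 cells. Endpoint: GAL4-UAS reporter mRNA, RT-PCR with capillary electrophoresis fluorescence. Baseline: DMSO; increases fitted.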

[16] = target: human Peroxisome Proliferator-activated Receptor delta (PPARd), PPARD (gene 5467) (UniProt Q03181); assay: ATG_PPARd_TRANS: Attagene TRANS-FACTORIAL HepG2 Assay for human Peroxisome Proliferator-activated Receptor delta (PPARd) (AID 2283002; active = hit-call score of the fitted dose curve at least 0.9, where 1 is the maximum)
Summary of the method: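 Multiplexed trans-activation format: HepG2 liver cells expressing exogenous NR-Gal4 chimeras and GAL4-UAS reporters were exposed for 24 h. Reporter mRNA was detected by RT-PCR with capillary electrophoresis fluorescence; activity fitted as gain of signal relative to DMSO.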

[17] = target: Nuclear receptor subfamily 1 group I member 2 (Homo sapiens) (UniProt O75469); assay: ATG_PXR_TRANS: Attagene TRANS-FACTORIAL HepG2 Assay for human Pregnane X Receptor (PXR) (AID 2283008; active = hit-call score of the fitted dose curve at least 0.9, where 1 is the maximum)
Summary of the method: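 Transactivation by exogenous PXR–GAL4 fusion measured as reporter transcript induction after 24 h compound treatment of transfected human HepG2 cells. Read-out via RT-PCR and capillary electrophoresis of labelled fragments, fitted upward relative to DMSO.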

[18] = target: Cellular tumor antigen p53 (Homo sapiens) (UniProt P04637); assay: ATG_p53_CIS: Attagene CIS-FACTORIAL HepG2 Assay for human p53 Transcription Factor (AID 2282994); settings: HepG2 p53 cis-element reporter, Attagene mRNA; actives raise or lower the signal
Summary of the method: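 Endogenous p53 activity read in transiently transfected HepG2 from a cis-element-driven reporter transcript after 24 h exposure. RNA reverse-transcribed, PCR-amplified, fluorescently labelled and sized by capillary electrophoresis; gain or loss fitted against DMSO baseline.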

[19] = ATG_NF_kB_CIS: Attagene CIS-FACTORIAL HepG2 Assay for human Nuclear Factor Kappa B (NF-kB) (AID 2282991); settings: HepG2 Attagene cis-factorial NF-kB reporter mRNA; actives raise or lower the signal
Summary of the method: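 Endogenous transcription factor activity in HepG2 was captured via cis-regulated reporter constructs; after 24 h dosing, reporter mRNA was reverse-transcribed, amplified, fluorescently labelled and sized by capillary electrophoresis, with activity fitted bidirectionally relative to DMSO.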

[20] = BSK_3C_TissueFactor: BioMAP Diversity Plus: 3C Assay for Tissue Factor Biomarker Activity (AID 2282997); settings: BioMAP 3C HUVEC, tissue factor biomarker readout; actives raise or lower the signal
Summary of the method: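 Tissue Factor measured by ELISA, 24 h after treatment of primary HUVEC in the BioMAP 3C setting.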

Measured: AC50

Sequence of Cellular tumor antigen p53 (Homo sapiens) (P04637 whole entry, looked up): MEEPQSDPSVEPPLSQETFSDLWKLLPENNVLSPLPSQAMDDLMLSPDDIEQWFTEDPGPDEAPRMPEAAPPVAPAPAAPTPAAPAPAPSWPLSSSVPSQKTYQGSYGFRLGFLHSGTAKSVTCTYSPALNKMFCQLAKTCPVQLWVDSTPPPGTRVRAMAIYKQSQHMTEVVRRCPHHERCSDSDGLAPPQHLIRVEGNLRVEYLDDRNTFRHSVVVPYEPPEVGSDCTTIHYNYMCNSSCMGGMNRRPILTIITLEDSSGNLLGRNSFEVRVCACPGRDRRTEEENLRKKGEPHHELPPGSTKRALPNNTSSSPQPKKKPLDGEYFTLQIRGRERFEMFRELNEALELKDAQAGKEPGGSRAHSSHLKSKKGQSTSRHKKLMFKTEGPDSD
Sequence of Retinoic acid receptor alpha (Homo sapiens) (P10276 whole entry, looked up, the tested form may be a part): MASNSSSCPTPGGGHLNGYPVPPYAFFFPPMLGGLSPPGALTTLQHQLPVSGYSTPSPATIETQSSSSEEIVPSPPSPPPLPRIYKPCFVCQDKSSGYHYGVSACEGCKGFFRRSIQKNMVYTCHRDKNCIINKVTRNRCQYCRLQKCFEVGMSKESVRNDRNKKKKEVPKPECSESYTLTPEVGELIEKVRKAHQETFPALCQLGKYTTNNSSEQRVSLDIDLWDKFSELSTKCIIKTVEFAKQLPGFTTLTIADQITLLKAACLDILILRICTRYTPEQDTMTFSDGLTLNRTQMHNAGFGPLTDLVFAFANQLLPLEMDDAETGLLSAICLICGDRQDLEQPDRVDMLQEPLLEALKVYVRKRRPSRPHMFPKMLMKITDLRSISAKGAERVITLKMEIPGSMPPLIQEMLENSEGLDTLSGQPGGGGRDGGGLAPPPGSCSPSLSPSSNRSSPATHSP
Sequence of human Peroxisome Proliferator-activated Receptor alpha (PPARa), PPARA (gene 5465) (Q07869 whole entry, looked up, the tested form may be a part): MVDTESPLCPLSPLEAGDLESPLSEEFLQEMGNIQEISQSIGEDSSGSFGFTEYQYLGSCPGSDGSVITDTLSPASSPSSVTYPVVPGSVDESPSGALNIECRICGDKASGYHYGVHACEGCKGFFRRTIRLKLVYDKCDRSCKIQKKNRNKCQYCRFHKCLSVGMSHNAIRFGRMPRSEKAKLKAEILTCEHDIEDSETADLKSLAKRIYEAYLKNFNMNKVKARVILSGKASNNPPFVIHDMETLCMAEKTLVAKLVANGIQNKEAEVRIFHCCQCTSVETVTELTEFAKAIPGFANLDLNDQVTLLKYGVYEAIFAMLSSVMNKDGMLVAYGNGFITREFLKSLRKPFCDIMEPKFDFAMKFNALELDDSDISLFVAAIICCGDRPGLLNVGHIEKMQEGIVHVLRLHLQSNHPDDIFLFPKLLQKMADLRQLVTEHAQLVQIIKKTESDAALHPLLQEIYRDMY
Sequence of Peroxisome proliferator-activated receptor gamma (Homo sapiens) (P37231 whole entry, looked up, the tested form may be a part): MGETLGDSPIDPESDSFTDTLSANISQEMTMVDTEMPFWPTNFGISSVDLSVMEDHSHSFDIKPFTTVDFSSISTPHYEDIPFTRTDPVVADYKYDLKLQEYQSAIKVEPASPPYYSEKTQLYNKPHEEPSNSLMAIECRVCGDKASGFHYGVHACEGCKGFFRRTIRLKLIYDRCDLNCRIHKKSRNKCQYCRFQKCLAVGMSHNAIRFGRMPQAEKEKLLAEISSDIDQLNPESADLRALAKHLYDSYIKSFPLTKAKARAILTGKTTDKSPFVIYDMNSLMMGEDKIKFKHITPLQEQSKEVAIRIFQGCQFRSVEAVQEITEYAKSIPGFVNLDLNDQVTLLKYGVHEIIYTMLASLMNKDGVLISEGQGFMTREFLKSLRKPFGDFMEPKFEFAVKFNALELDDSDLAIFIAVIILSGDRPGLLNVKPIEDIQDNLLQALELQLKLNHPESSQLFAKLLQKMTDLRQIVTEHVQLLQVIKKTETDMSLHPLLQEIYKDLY
Sequence of Myc proto-oncogene protein (Homo sapiens) (P01106 whole entry, looked up): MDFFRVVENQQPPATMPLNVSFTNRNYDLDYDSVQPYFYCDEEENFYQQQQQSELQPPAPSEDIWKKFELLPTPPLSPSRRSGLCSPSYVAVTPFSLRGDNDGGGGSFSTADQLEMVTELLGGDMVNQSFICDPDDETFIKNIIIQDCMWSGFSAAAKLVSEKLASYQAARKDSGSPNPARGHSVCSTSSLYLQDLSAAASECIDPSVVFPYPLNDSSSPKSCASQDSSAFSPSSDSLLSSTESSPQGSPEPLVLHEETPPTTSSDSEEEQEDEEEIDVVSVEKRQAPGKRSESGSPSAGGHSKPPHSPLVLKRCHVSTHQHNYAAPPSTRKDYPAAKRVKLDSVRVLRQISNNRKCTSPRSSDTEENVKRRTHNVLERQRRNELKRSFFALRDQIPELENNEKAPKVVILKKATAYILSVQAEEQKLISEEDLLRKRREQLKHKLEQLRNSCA
Sequence of human Retinoic Acid Receptor gamma (RARg), RARG (gene 5916) (P13631 whole entry, looked up, the tested form may be a part): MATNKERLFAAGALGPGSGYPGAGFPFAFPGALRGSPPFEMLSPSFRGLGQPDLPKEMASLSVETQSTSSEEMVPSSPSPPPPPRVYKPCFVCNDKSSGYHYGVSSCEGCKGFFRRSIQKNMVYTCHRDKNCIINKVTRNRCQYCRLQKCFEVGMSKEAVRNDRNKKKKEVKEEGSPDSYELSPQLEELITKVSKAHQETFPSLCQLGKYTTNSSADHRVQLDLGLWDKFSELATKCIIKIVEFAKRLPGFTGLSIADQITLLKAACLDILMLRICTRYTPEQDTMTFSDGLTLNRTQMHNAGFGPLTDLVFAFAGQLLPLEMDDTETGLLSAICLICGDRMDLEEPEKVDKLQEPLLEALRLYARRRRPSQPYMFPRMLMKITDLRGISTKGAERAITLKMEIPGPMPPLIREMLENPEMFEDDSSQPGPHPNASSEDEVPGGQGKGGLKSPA
Sequence of human RAR-related Orphan Receptor gamma (RORg), RORC (gene 6097) (P51449 whole entry, looked up, the tested form may be a part): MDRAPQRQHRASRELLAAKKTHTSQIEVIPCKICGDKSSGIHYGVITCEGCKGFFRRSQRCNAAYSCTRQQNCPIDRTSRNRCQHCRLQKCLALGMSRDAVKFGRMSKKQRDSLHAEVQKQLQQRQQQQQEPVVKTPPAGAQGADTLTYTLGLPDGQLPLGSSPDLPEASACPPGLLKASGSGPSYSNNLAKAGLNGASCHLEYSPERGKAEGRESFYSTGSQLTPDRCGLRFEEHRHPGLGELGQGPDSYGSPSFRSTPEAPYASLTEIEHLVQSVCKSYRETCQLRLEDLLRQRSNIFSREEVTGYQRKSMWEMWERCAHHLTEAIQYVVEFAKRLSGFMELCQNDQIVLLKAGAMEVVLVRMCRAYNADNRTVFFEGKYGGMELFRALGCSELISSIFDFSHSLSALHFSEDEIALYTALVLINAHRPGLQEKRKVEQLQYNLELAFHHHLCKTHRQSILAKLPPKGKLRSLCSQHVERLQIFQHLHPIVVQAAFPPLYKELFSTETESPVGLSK
Sequence of human Retinoic Acid Receptor beta (RARb), RARB (gene 5915) (P10826 whole entry, looked up, the tested form may be a part): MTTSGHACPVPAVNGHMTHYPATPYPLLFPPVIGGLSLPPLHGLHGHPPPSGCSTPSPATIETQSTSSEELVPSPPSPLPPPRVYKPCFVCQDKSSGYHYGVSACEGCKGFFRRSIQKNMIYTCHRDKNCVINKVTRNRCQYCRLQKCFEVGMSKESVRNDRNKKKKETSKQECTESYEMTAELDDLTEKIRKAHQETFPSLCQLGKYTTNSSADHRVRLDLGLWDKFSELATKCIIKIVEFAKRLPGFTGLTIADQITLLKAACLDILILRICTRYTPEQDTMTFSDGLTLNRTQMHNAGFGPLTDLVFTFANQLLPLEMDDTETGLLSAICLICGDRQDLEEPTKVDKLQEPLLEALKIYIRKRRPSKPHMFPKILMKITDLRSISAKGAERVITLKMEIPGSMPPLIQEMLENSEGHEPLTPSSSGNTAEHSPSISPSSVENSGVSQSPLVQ
Sequence of human RAR-related Orphan Receptor beta (RORb), RORB (gene 6096) (Q92753 whole entry, looked up, the tested form may be a part): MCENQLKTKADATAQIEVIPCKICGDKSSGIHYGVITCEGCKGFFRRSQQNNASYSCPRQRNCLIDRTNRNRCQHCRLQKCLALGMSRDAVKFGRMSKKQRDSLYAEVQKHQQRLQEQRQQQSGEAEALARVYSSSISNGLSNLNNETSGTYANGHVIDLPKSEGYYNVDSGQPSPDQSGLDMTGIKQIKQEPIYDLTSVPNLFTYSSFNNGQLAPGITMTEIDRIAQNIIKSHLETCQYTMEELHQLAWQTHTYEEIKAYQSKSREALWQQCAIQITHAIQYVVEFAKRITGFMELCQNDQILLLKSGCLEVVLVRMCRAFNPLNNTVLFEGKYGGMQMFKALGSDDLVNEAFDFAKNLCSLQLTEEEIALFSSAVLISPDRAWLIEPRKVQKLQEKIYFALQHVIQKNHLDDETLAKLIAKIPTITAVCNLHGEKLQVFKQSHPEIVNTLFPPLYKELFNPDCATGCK
Sequence of Nuclear receptor subfamily 1 group I member 2 (Homo sapiens) (O75469 whole entry, looked up, the tested form may be a part): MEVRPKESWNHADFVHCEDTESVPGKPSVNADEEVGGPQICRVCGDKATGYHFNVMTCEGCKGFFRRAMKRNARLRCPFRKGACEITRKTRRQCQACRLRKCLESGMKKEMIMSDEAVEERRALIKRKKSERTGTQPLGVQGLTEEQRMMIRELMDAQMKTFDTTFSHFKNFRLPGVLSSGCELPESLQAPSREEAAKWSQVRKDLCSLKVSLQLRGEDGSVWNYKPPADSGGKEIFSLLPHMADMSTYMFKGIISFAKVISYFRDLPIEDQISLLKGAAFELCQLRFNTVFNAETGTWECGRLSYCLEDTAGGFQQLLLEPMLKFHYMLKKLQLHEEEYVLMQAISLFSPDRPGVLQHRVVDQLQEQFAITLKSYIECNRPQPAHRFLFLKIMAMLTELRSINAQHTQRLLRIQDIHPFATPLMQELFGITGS

CN(Cc1cnc2nc(N)nc(N)c2n1)c1ccc(C(=O)N[C@@H](CCC(=O)O)C(=O)O)cc1
not listed: [15] | [16] | [17] | [18] | [19] | [20]
inactive: all other assays above

CC1CCC(CO)CC1 (stereo not given)
inactive: [1] | [3] | [15] | [16] | [8] | [9] | [17] | [13] | [14]

O=C(Nc1ccc(Cl)c(Cl)c1)c1cc(Cl)cc(Cl)c1O
active: [2] 0.522 µM | [3] 1.11 µM | [18] 10.9 µM | [15] 4.32 µM | [11] 4.33 µM | [17] 2.74 µM
inactive: [1] | [16] | [12] | [13] | [14]

Nc1ccn([C@@H]2O[C@H](CO)[C@@H](O)C2O)c(=O)n1 (stereo not given in full)
active: [16] 56.6 µM
inactive: [1] | [2] | [3] | [15] | [14]

CCCCC(CC)C(=O)O (stereo not given)
inactive: [1] | [4] | [5] | [6] | [15] | [16] | [7] | [10] | [11] | [17]

CCCCCCCCC(C)=O
inactive: [19] | [2] | [3] | [18] | [16] | [17] | [14]

CCCCCCCCCCCC
inactive: [19] | [2] | [3] | [20] | [4] | [5] | [6] | [15] | [7] | [9] | [11] | [17] | [12] | [14]
active: [6] 30.2 µM | [10] 36.1 µM and 31 µM

Cc1cc(Cc2cc(C)cc(C(C)(C)C)c2O)c(O)c(C(C)(C)C)c1
active: [17] 0.0594 µM
inactive: [19] | [2] | [3] | [18] | [15] | [16] | [8] | [9] | [12]

C=CC(=O)OCCC(F)(F)C(F)(F)C(F)(F)C(F)(F)C(F)(F)C(F)(F)C(F)(F)C(F)(F)F
active: [2] 22.1 µM
not listed: [1] | [8] | [9] | [12] | [14]
inactive: all other assays above

CCC(=O)C=Cc1ccc(OC)cc1
inactive: [3] | [18] | [16] | [17]
active: [19] 100 µM | [2] 27.1 µM | [11] 24.6 µM
